Among the data in PubChem BioAssay (Tox21) are Potency values, retold here.

Test [1] is described as follows: Nuclear factor erythroid 2-related factor 2/antioxidant responsive element (Nrf2/ARE) small molecule agonists: qHTS cell viability counter screen in human keratinocytes (AID 1919968; active = well fitted curve in the direction sought with a large enough effect in the repeat runs; an effect the other way counts as inactive or inconclusive; note: nearly all actives have a fitted effect of over 55% in size; note: potency is the fitted concentration of half-maximal effect). In a few lines:
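Cytotoxicity was multiplexed with the Nrf2/ARE luciferase assay in the same wells. Stably transfected HaCaT keratinocytes were treated with test compounds for 23 h at 37 C. Cell viability was then measured by CellTiter-Fluor fluorescence.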

Test [2] is described as follows: Nuclear factor erythroid 2-related factor 2/antioxidant responsive element (Nrf2/ARE) small molecule agonists: luciferase reporter gene qHTS assay in human keratinocytes (AID 1919969; note: nearly all actives have a fitted effect of over 35% in size). (A reporter such as luciferase makes a cellular process visible.)
In test [3] the target is Gonadotropin-releasing hormone receptor (Homo sapiens) (UniProt P30968). Put plainly: Human gonadotropin-releasing hormone receptor (GnRHR) small molecule agonists, calcium flux assay in GnRHR-HEK293 cells (AID 1920063). Note: nearly all actives have a fitted effect of over 35% in size. In a few lines: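 Agonist activity was measured as intracellular calcium flux in HEK293 cells engineered to stably express human GnRHR. After dye loading for 1 hour at 37 C, compounds in DMSO were added and fluorescence was followed for 3 minutes.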
A general note: Calcium flux is commonly read through the fluorescence of an indicator in the cells.

Test [4] deals with KiSS-1 receptor (Homo sapiens) (UniProt Q969F8). The experiment in a line: Human kisspeptin (KISS1R) small molecule agonists, calcium flux assay in KISS1R-HEK293 cells (AID 1920064; active = well fitted curve in the direction sought with a large enough effect in the repeat runs; an effect the other way counts as inactive or inconclusive). In a few lines: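 Agonist activity is monitored as intracellular calcium rise in engineered HEK293 cells carrying human KISS1R. Cells are dye-loaded for 1 h at 37 C before compound addition, and fluorescence is recorded for 3 min.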

A short description of test [5]: G protein-coupled receptor (GPCR) small molecule agonists, calcium flux assay: HEK293 wild type cell line counter screen (AID 1920065). An outline of the steps: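 Seed cells, incubate 18 h (37 C, 5% CO2); add calcium dye, 1 h at 37 C; pin-transfer compounds, ATP control or DMSO; read fluorescence 480/540 nm each second for 3 min.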
A short description of test [6]: p53 small molecule agonists, cell-based qHTS assay with human liver microsomes (AID 1963577).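 Note: p53 response element beta-lactamase reporter cells with liver microsomes plus NADPH.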 An outline of the steps: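 With metabolic activation: human liver microsomes (0.5 mg/mL final) plus NADPH (0.5 mg/mL final) added alongside compounds to p53RE-bla cells; 16 h 37 C exposure; beta-lactamase read by LiveBLAzer fluorescence.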
(Quantitative high-throughput screening tests each substance at several concentrations.)

Test [7] is described as follows: p53 small molecule agonists, cell-based qHTS assay with rat liver microsomes (AID 1963578). In a few lines:
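Metabolic activation by rat liver microsomes and NADPH, each 0.5 mg/mL final, added right after compounds to p53RE-bla reporter cells (4,000/well, plated 5 h earlier). 16 h at 37 C, then LiveBLAzer substrate for 2 h at room temperature in the dark; fluorescence read-out.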

Test [8] in a line: p53 small molecule agonists, cell-based qHTS assay with human liver microsomes: qHTS cell viability counter screen (AID 1963579). Note: nearly all actives have a fitted effect of over 45% in size. An outline of the steps:
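Metabolic activation used human liver microsomes and NADPH, both 0.5 mg/mL final, over 16 hours at 37 C on p53RE-bla cells (4,000/well). Cytotoxicity measured by CellTiter-Glo luminescence, 30 min at room temperature.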

Test [9] in a line: p53 small molecule agonists, cell-based qHTS assay with rat liver microsomes: qHTS cell viability counter screen (AID 1963580). Note: nearly all actives have a fitted effect of over 45% in size. An outline of the steps:
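Rat liver microsome (0.5 mg/mL final) and NADPH (0.5 mg/mL final) co-incubation with compounds for 16 h at 37 C on HCT-116 p53RE-bla cells; cytotoxicity taken from intracellular ATP luminescence.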

Test [10] is described as follows: p53 small molecule agonists, cell-based qHTS assay: qHTS cell viability counter screen (AID 1963581). Note: nearly all actives have a fitted effect of over 45% in size. In a few lines:
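Viability was counter-screened in parallel with the p53 agonist reporter by measuring intracellular ATP luminescence in the same HCT-116 p53RE-bla wells after 16 h compound treatment at 37 C.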

A short description of test [11]: p53 small molecule agonists, cell-based qHTS assay (AID 1963582; active = well fitted activation curve with a large enough effect in the signal ratio in the repeat runs, not every such curve was filed as active; the % refers to the signal ratio). An outline of the steps: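 Cells carrying a p53-responsive bla reporter are treated with test compounds for 16 h at 37 C; beta-lactamase activity is then detected with LiveBLAzer B/G FRET substrate after 2 h at room temperature.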
Test [12] deals with 5-hydroxytryptamine receptor 2A (Homo sapiens) (UniProt P28223). The experiment in a line: 5-hydroxytryptamine receptor 2A (HTR2A) small molecule antagonists, cell-based qHTS assay (AID 1963586). Note: nearly all actives have a fitted effect of over 45% in size. Note: potency is the fitted concentration of half-maximal effect. An outline of the steps: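 CHO cells stably expressing human HTR2A were plated for 18 h at 37 C, then loaded with calcium dye for 1 h. Compounds were preincubated 5 min at room temperature before DOI (4 nM solution) was added. Kinetic fluorescence was read for 3 min.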

Test [13] shares this target. The experiment in a line: 5-hydroxytryptamine receptor 2A (HTR2A) small molecule agonists, cell-based qHTS assay (AID 1963587). Note: nearly all actives have a fitted effect of over 30% in size. An outline of the steps: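 Kinetic calcium-flux fluorescence (2 min, 1 sec intervals) after compound addition in agonist mode. HTR2A-CHO cells were cultured 18 h, then dye-loaded 1 h at 37 C.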
Test [14] concerns the target Muscarinic acetylcholine receptor M1 (Homo sapiens) (UniProt P11229). Put plainly: Cholinergic receptor muscarinic 1 (CHRM1) small molecule antagonists, cell-based qHTS assay (AID 1963588). Note: nearly all actives have a fitted effect of over 40% in size. An outline of the steps:
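Compounds were tested at 15 concentrations in three independent runs. Dye-loaded CHRM1-CHO cells were exposed 5 min at room temperature before stimulation by acetylcholine added at 50nM. Intracellular calcium was read kinetically on FDSS for 3 min.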

The target is the same in test [15]. The experiment in a line: Cholinergic receptor muscarinic 1 (CHRM1) small molecule agonists, cell-based qHTS assay (AID 1963589). Note: nearly all actives have a fitted effect of over 35% in size. An outline of the steps: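 Cells were plated and incubated 18 h at 37 C/5% CO2, loaded with calcium dye for 1 h at 37 C, then treated with compounds in DMSO. Fluorescence was recorded kinetically at 1 sec intervals.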
The nature of test [16]: cAMP Responsive Elements (CRE) small molecule agonists, cell-based qHTS assay (AID 1963590). An outline of the steps:
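Cells carrying a CRE-driven beta-lactamase reporter (HEK 293T) are seeded, incubated overnight (18 h), and treated with test compounds for 3 h at 37 C; reporter activity is then detected with a FRET substrate after 2 h at room temperature.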

Test [17] deals with D(2) dopamine receptor (Homo sapiens) (UniProt P14416). Put plainly: Dopamine D2 receptor (DRD2) small molecule antagonists, cell-based qHTS assay (AID 1963595; active = well fitted inhibition curve with a large enough effect in the signal ratio in the repeat runs, with a control signal flat; the % refers to the signal ratio). In a few lines: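 In this cell-based antagonist screen, compounds act for 10 min at room temperature before a 30 min challenge with 12 nM quinpirole and 200 nM NKH477. cAMP is quantified by HTRF competition in DRD2-HEK293 cells containing 0.1 mM Ro20-1724.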

For test [18], the target named is Beta-2 adrenergic receptor (Homo sapiens) (UniProt P07550). Put plainly: Adrenergic beta2 receptor (ADRB2) small molecule antagonists, cell-based qHTS assay (AID 1963592). Note: series mostly up to about 92 µM; nearly all actives have a fitted effect of over 50% in size. In a few lines:
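Assay format: CHO-ADRB2 cells, 18-20hr seeding at 37C/5% CO2, then compound plus 1nM isoproterenol agonist mix for 0.5hr RT. Homogeneous time-resolved fluorescence cAMP detection after 1hr, expressed as 665/615 nm ratio.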

The target in test [19] is D(2) dopamine receptor (Homo sapiens) (UniProt P14416). The experiment in a line: Dopamine D2 receptor (DRD2) small molecule agonists, cell-based qHTS assay (AID 1963594). Note: nearly all actives have a fitted effect of over 35% in size. An outline of the steps: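 cAMP accumulation in DRD2-HEK293 cells measured by HTRF after 1 h detection; compounds added 10 min before NKH477 (200nM […]) forskolin-analogue stimulation, 30 min at room temperature, with Ro20-1724 present at 0.1 mM final.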

Test [20] is described as follows: cAMP Responsive Elements (CRE) small molecule antagonists, cell-based qHTS assay (AID 1963591; active = well fitted inhibition curve with a large enough effect in the signal ratio in the repeat runs, not every such curve was filed as active; the % refers to the signal ratio). In a few lines: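 Cells (CRE-bla HEK 293T, DMEM with 10% dialyzed FBS and 25 mM HEPES) are seeded and incubated 18 h. Compounds are added with NKH477 agonist at 0.25 uM final for 3 h, then FRET substrate for 2 h.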

Molecules are shown by their SMILES. Several values for one entry are separate records, joined by “and”; a condition that tells them apart may be missing. Identical values can stand only once. Results filed as inconclusive are left out. Where a structure was tested more than once in an assay, its records may differ in their call. Activity calls are given as the source filed them. Unless noted, calls come from the whole dose curve.

KiSS-1 receptor (Homo sapiens), sequence (Q969F8 whole entry, looked up): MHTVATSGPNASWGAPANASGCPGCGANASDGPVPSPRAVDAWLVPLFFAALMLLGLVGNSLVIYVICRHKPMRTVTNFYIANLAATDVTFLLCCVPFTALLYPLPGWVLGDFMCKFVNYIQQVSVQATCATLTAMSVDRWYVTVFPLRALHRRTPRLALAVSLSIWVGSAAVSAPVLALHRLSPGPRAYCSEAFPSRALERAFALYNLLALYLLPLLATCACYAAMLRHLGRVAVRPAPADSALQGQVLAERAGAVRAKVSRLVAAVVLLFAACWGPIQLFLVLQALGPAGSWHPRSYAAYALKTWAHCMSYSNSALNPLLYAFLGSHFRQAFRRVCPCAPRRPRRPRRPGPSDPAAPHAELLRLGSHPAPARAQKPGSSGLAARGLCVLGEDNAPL
D(2) dopamine receptor (Homo sapiens), sequence (P14416 whole entry, looked up): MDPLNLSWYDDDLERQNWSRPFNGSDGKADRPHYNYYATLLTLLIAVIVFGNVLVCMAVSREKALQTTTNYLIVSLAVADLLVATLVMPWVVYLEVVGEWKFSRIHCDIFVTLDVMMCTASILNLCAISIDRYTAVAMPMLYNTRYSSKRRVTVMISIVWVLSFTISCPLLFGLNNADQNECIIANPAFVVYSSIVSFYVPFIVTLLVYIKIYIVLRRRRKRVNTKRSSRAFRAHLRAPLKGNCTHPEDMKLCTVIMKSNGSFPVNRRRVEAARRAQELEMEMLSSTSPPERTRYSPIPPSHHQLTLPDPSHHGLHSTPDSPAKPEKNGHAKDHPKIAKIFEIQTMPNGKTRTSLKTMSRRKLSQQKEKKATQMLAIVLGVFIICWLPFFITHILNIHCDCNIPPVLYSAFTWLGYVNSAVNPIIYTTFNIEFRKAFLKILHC
5-hydroxytryptamine receptor 2A (Homo sapiens), sequence (P28223 whole entry, looked up): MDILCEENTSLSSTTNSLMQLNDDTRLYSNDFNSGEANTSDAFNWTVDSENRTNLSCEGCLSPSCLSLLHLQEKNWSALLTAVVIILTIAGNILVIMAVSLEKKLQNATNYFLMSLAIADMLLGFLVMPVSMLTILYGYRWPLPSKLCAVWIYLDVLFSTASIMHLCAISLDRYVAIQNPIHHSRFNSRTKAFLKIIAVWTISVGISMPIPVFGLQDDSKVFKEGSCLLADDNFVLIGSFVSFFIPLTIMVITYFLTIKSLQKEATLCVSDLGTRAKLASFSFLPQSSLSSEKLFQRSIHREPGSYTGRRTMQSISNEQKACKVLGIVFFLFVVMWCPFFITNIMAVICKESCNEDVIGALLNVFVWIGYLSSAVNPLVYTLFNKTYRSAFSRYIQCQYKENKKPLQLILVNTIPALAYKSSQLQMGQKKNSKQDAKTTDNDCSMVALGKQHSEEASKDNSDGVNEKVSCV
Beta-2 adrenergic receptor (Homo sapiens), sequence (P07550 whole entry, looked up): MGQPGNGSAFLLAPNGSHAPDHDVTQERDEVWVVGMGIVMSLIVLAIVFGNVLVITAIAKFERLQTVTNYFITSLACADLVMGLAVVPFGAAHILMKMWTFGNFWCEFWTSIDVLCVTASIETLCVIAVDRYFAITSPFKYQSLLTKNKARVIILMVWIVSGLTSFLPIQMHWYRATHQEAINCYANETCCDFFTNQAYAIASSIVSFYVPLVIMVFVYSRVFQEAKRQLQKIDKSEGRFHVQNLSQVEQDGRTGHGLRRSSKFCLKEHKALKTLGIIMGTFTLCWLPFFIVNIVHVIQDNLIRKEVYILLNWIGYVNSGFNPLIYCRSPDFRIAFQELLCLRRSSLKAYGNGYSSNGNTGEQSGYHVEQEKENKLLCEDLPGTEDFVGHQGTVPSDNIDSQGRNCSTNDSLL
Muscarinic acetylcholine receptor M1 (Homo sapiens), sequence (P11229 whole entry, looked up): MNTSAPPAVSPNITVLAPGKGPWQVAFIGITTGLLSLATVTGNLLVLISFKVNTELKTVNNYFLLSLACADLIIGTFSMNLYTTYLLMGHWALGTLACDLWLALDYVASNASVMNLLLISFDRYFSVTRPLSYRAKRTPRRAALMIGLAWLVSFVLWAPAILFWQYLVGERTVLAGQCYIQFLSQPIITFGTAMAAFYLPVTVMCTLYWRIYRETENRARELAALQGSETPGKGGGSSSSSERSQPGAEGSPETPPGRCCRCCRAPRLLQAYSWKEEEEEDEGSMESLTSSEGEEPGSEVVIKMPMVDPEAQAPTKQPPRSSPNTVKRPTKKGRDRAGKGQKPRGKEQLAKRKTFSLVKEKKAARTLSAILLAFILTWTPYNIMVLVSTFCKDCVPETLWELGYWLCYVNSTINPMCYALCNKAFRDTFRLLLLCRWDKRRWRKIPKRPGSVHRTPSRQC
Gonadotropin-releasing hormone receptor (Homo sapiens), sequence (P30968 whole entry, looked up): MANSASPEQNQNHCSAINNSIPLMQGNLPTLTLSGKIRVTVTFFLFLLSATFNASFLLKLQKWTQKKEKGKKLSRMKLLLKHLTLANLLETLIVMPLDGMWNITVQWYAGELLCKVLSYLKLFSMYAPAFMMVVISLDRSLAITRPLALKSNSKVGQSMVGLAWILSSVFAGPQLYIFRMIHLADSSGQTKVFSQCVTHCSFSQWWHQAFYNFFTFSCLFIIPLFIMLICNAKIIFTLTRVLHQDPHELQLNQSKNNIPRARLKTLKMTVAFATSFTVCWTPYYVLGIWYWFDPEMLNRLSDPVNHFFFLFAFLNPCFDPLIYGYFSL

`CN1CCc2cccc3c2[C@H]1Cc1ccc(O)c(O)c1-3`: the Potency in test [1] was 30.9 µM (active) and 22.8 µM (active); in test [12], 1.51 µM (active) and inactive. The Potency result in [2], in test [3], in test [4], in test [5], in test [6] and in test [7] was “inactive” throughout. Moreover, the Potency entry in [8], in test [9], in test [10], in test [11], in [13] and in test [14] was “inactive” throughout. The Potency entry in test [15], in test [16] and in test [17] was “inactive” each time.

With `N#CCC(=O)O`, the Potency result in test [1], in test [2], in test [3], in [4], in [5] and in test [6] was “inactive” each time. Further, the Potency result in test [7], in test [8], in test [9], in test [10], in test [11] and in [12] was “inactive” in each case. Besides, the Potency entry in test [13], in test [14], in test [15], in test [16], in [18] and in test [19] was “inactive” throughout. The Potency entry in test [17] is “inactive”.

Turning to `CCCCC(=O)N(C)C`, the Potency result in [1], in test [2], in test [3], in test [4], in test [5] and in [6] was “inactive” each time. Moreover, the Potency result in test [7], in test [8], in test [9], in test [10], in [11] and in test [12] was “inactive” each time. Moreover, the Potency result in [13], in [14], in test [15], in test [16], in test [18] and in test [19] was “inactive” in each case. Further, the Potency result in test [17] was “inactive”.

Take `CC12CC3CC(C)(C1)CC(N)(C3)C2`: the Potency entry in [1], in test [2], in test [3], in test [4], in test [5] and in [6] was “inactive” each time. Further, the Potency result in test [7], in [8], in test [9], in test [10], in test [11] and in [12] was “inactive” throughout. Moreover, the Potency entry in test [13], in test [14], in test [15], in test [20] and in [18] was “inactive” throughout.

Consider `C#CC(C)(O)CC(C)C` (centres undefined), for which the Potency result in test [1], in [2], in [3], in test [4], in [5] and in test [6] was “inactive” in each case. Besides, the Potency entry in test [7], in test [8], in [9], in [10], in test [11] and in test [12] was “inactive” each time. The Potency result in test [13], in test [14], in test [15], in test [16], in [18] and in [17] was “inactive” throughout.

For the molecule `Oc1ccc(O)c2c(O)cccc12`, the Potency entry in test [1], in test [2], in test [3], in [4], in [5] and in test [6] was “inactive” in each case. The Potency result in test [7], in [8], in [9], in test [10], in [11] and in [12] was “inactive” in each case. Besides, the Potency result in test [13], in [14], in [15], in [16], in test [18] and in test [19] was “inactive” in each case. The Potency result in test [17] is “inactive”.
